The panel holds about 79,000 compounds, 15% with a hit somewhere; the sample as a whole holds those more often. No stated cut-off is given here; in the data, active means growth inhibition above about 70%; inactive means the rest.
What was measured:
[1] = NCI Yeast Anticancer Drug Screen. Data for the rad50 strain (AID 155);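 further: 0% = growth of vehicle-only cultures of the same strain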; conditions: S. cerevisiae rad50 strain growth inhibition; at 50.0 µM; stronger effect = higher value
Summary of the method: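 Genetically altered yeast (DNA repair pathway); compound treatment; growth inhibition vs vehicle ctrl.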

[2] = NCI Yeast Anticancer Drug Screen. Data for the mec2-1 strain (AID 157); conditions: S. cerevisiae mec2-1 strain, at 50.0 µM, stronger effect = higher value
Summary of the method: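 Yeast mec2-1 mutant treated with compound. Readout: growth inhibition vs vehicle controls.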

[3] = NCI Yeast Anticancer Drug Screen. Data for the sgs1 mgt1 strain (AID 161);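 further: 0% = growth of cultures given vehicle only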; conditions: S. cerevisiae sgs1 mgt1 strain, at 50.0 µM, stronger effect = higher value
Summary of the method: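 Mutant yeast exposed to compound; growth scored against vehicle-only wells.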

[4] = NCI Yeast Anticancer Drug Screen. Data for the cln2 rad14 strain (AID 165);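 further: 0% = growth equal to vehicle treated cultures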; conditions: S. cerevisiae cln2 rad14 strain, at 50.0 µM, stronger effect = higher value
Summary of the method: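 cln2 rad14 yeast strain; compound exposure; growth inhibition read vs vehicle controls.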

[5] = NCI Yeast Anticancer Drug Screen. Data for the bub3 strain (AID 167); conditions: S. cerevisiae bub3 mutant strain, at 50.0 µM, stronger effect = higher value
Summary of the method: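 Yeast carrying a defined mutation is treated with each compound, and growth is compared with that of vehicle-exposed cells to give inhibition.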

[6] = NCI Yeast Anticancer Drug Screen. Data for the mlh1 rad18 strain (AID 175); conditions: S. cerevisiae mlh1 rad18 strain growth inhibition; at 50.0 µM; stronger effect = higher value
Summary of the method: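 Yeast w/ defined DNA-repair lesions; compound exposure; growth vs vehicle controls → % inhibition.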

Measured: growth inhibition

N#CCCN(c1ccc(C=O)cc1)S(=O)(=O)c1ccccc1
inactive: [1] -0.1% | [2] -13% | [3] -1.75% | [4] 5.75% | [5] -13.4% | [6] -15.7%

O=S1(=O)C=Cc2ccccc2CC1
inactive: [1] -4.15% | [2] -12.2% | [3] -22.4% | [4] -10.8% | [5] 0.9% | [6] -27.8%

O=C1CC(=O)N(c2ccccc2)N1
inactive: [1] 35.2% | [2] 7.45% | [3] 45% | [4] 19.9% | [5] 35.1% | [6] 16.9%

CCCCCCCCCCCCCCCC[N+]1(C)CCC[N+](C)(CCCCCCCCCCCCCCCC)CC1 (stereo unspecified)
inactive: [1] -5.25% | [2] -21% | [3] -2.65% | [4] -22.6% | [5] -8.4% | [6] -0.1%

c1ccc(C[n+]2cccc3ccccc32)cc1
inactive: [1] 1.75% | [2] -29.6% | [3] -7.1% | [4] 6.25% | [5] -1.95% | [6] -12.2%

Cc1ccc(CCC=O)cc1
inactive: [1] 30.6% | [2] -4.1% | [3] 17.4% | [4] -37.9% | [5] -8.5% | [6] 29.4%

CSC1=Nc2cccnc2Nc2cscc21
inactive: [1] -9.25% | [2] -6% | [3] 22.1% | [4] 9.65% | [5] -3.8% | [6] 25.1%

O=c1c2cc([N+](=O)[O-])ccc2n2n1CCCC2
inactive: [1] 15.1% | [2] 9.45% | [3] -13.8% | [4] 16.9% | [5] -16% | [6] -10.4%

O=C(Oc1ccccc1)C(c1ccccc1)c1ccccc1
inactive: [1] -9.95% | [2] 0.7% | [3] 7.95% | [4] -59.7% | [5] 16.7% | [6] -10.5%

O=Nc1ccc(Br)cc1
inactive: [1] -8.2% | [2] 0.35% | [3] -11.7% | [4] 5.8% | [5] 13.1% | [6] -7.5%

N#CCC(CC#N)C(c1cccc2ccccc12)c1cccc2ccccc12
inactive: [1] 9.85% | [2] -2.45% | [3] -3.85% | [4] 3.25% | [5] 18.7% | [6] -1.7%

O=C1C(N=Nc2ccc(Br)cc2)Sc2nc3ccccc3n21 (stereo unspecified)
inactive: [1] 8.2% | [2] -12.4% | [3] 6.45% | [4] -27.4% | [5] 17.1% | [6] 10.3%

COc1ccc(C(=O)c2ccc(OC)cc2)cc1
inactive: [1] -15.1% | [2] -27.1% | [3] -3.1% | [4] -17.6% | [5] 1.6% | [6] -15.1%

Cc1ccc(S(=O)(=O)OCC23CCC(C4CC42)C2CC23)cc1 (stereo unspecified)
inactive: [1] -21.9% | [2] -28.5% | [3] -14.8% | [4] 4.2% | [5] -10.1% | [6] 10.4%

C#Cc1nc(N)c2ncn(C3OC(COS(N)(=O)=O)C(O)C3O)c2n1 (stereo unspecified)
inactive: [1] 17.1% | [2] 32.5% | [3] 7.9% | [4] 28.4% | [5] 10.3% | [6] 10.6%

O=C(/C=C/c1ccc(Cl)cc1)c1ccc(Cl)s1
inactive: [1] -52% | [2] -48.8% | [3] -23.1% | [4] -16.2% | [5] -16.1% | [6] -24.9%

CS(=O)(=O)NCCBr
inactive: [1] -10.4% | [2] -3.5% | [3] 5.9% | [4] -22.4% | [5] -32% | [6] -10.9%

CC1=NNC(=O)C1(C)C
inactive: [1] -16.4% | [2] 0.7% | [3] -20.6% | [4] 26.1% | [5] 3.3% | [6] 4.55%

COc1ccc(-c2ccccc2C(=O)O)cc1
inactive: [1] -2.65% | [2] -14.8% | [3] 5.8% | [4] -12.5% | [5] -7.2% | [6] 8.1%

CC(C)(C)c1ccc(O)c(CN(Cc2cc(C(C)(C)C)ccc2O)c2ccccc2)c1
inactive: [1] 44.4% | [2] 26.9% | [3] 21.6% | [4] -2.2% | [5] 62% | [6] 54.8%

Cc1ccc(Br)c([N+](=O)[O-])c1
inactive: [1] 5.1% | [2] -4.75% | [3] 2.1% | [4] 5.85% | [5] -0.2% | [6] 1.75%

Reference: PubChem BioAssay (NCI)
